High-throughput results as filed in PubChem BioAssay.
DRD3 agonist – qHTS of D3 Dopamine Receptor Agonist: qHTS; D(3) dopamine receptor (Homo sapiens), P35462; D3R DiscoveRx beta-arrestin cells, luminescence, 90 min; max activation, %; 410,000 compounds, 0.58% hits; in the data active means max activation above about 30%; further: 0% is about no effect
Target sequence (P35462 whole entry, looked up): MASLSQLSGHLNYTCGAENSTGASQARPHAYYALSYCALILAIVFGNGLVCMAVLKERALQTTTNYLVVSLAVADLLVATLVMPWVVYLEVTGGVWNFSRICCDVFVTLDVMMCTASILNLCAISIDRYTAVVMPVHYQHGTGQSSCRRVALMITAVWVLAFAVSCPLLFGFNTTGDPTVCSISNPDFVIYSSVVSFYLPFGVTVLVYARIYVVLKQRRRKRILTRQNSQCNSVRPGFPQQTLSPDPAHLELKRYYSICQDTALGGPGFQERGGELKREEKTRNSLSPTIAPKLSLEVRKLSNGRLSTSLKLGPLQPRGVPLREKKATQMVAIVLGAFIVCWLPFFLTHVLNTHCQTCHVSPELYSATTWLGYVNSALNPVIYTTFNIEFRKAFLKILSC
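Cells at 1500/well, incubated overnight, then treated with pinned compounds (dopamine as control) for 90 min at 37 degrees C. DiscoveRx reagent added for 30 - 60 minutes at room temperature; luminescence read.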
D1 potentiator – Potentiators of Human D1 Dopamine Receptor: qHTS; potentiation, % at 10 µM; HEK293 TREx D1 cells, calcium flux, dopamine EC20 potentiation; D(1A) dopamine receptor (Homo sapiens), P21728; AID 504651, 2011; 360,000 compounds, 0.036% hits; in the data active means potentiation above about 30%; further: 0% is about no effect
D3 antag – qHTS of D3 Dopamine Receptor Antagonist: qHTS; D(3) dopamine receptor (Homo sapiens), P35462; D3R cells, DiscoveRx beta-arrestin luminescence, antagonist mode; hits give low values; max response, negative = inhibition, %; 360,000 compounds, 2.5% hits; AID 652054, 2013; in the data active means max response below about -50%; inconclusive means no clear call, values can overlap the other calls; further: on the % scale 0 is the no-effect control and ±100 the full control effect
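Cells plated overnight at 1500 cells/well, then exposed to library compounds with dopamine controls for 90 minutes at 37 degrees C. DiscoveRx reagent added for 30–60 minutes at room temperature; luminescence read, quantitative HTS format.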
D1 antag – Antagonist of Human D 1 Dopamine Receptor: qHTS; D(1A) dopamine receptor (Homo sapiens), P21728; HEK293 TREx D1 cells, calcium flux, dopamine EC80; hits give low values; activity change, negative = inhibition, % at 10 µM; 360,000 compounds, 3.2% hits; AID 504652, 2011; in the data active means activity change below about -30%; further: on the % scale 0 is the no-effect control and ±100 the full control effect
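Calcium flux readout: force-coupled, inducible Hek293 Trex D1 line, cells induced overnight at 30 C with tetracycline, dye-loaded 30–90 min at RT. Antagonism scored against EC80 dopamine challenge given 180 s after compound.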
D1 ag – Allosteric Agonists of the Human D1 Dopamine Receptor: qHTS; 360,000 compounds, 1% hits; activation, % at 2 µM; HEK293 T-REx D1 cells, calcium flux, agonist mode; in the data active means activation above about 30%; further: 0% is about no effect
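Inducible HEK293 T-REx D1 cells, force-coupled to calcium signalling, were plated at 4000 cells/well with tetracycline and held overnight at 30 C. After no-wash calcium dye loading, compound-evoked calcium rise over 180 s flagged agonists.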
An asterisk follows results filed as active; ? = inconclusive; / = not tested or not shown. Compounds with a hit are over-represented: about 6% of the library has one in this group of screens.

SMILES | DRD3 agonist | D1 potentiator | D3 antag | D1 antag | D1 ag
CCOc1c(Br)cc(C2C=C(C(=O)O)Nc3ncnn32)cc1OC (configuration not stated) | 0.5 | -2.4 | / | -7.0 | 0.0
NCCc1nnc(SCc2ccc(Cl)cc2)o1 | -11.7 | 0.2 | / | -1.5 | 0.3
CCc1ccc(OCC(=O)N(Cc2ccc(C)o2)C2CCS(=O)(=O)C2)cc1 (configuration not stated) | -11.3 | -1.9 | / | -0.7 | 17.1
O=C(Cc1ccc(-c2ccccc2)cc1)NCCS(=O)(=O)N1CCN(c2ccc(F)cc2)CC1 | 7.7 | 0.7 | / | -19.8 | 4.1
O=C(/C=C/c1ccccc1)NC(NC(=S)Nc1cc(Cl)ccc1Cl)C(Cl)(Cl)Cl (configuration not stated) | -26.1 | -6.3 | ? | -36.7* | 4.0
C=CCn1c(=O)/c(=C/c2ccc(C)o2)s/c1=C(/C#N)C(=O)c1ccccc1 | -1.1 | -6.0 | 6.6 | -3.5 | 58.2*
Cc1ccc2nc(COc3cccc(NC(=O)COc4ccc(F)cc4)c3)cc(=O)n2c1 | 5.4 | -3.0 | / | 1.4 | -0.8
COc1cc2cc(CN(CCN3CCCC3)C(=O)Nc3ccc(F)cc3)c(=O)[nH]c2cc1OC | -12.9 | -3.3 | 7.1 | 2.2 | 0.6
Cc1c(-c2nnc(SCC(=O)Nc3ccc(Cl)cc3)o2)nnn1-c1ccc(F)cc1 | -7.9 | 2.2 | / | 0.1 | 3.6
Fc1ccc(NCc2nnc(SCc3ccccc3)o2)cc1 | -1.5 | -1.5 | -17.0 | 3.3 | 0.2
c1ccc(-c2ccc3c(c2)c2c4n3CCN=C4CCC2)cc1 | -6.9 | 1.1 | -9.7 | 4.9 | 2.8
c1ccc(COc2ccc(OCCCCN3CCCCC3)cc2)cc1 | -17.4 | -4.5 | -72.0* | -35.2* | 41.5*
CCOCCCNC(=O)CCc1nnc2ccc(N3CCN(c4cccc(OC)c4)CC3)nn12 | 13.9 | -3.3 | / | -3.0 | 1.3
Cc1cc(N)n(-c2ncnc3scc(-c4ccc(Cl)cc4)c23)n1 | 5.4 | 11.2 | 5.4 | -9.2 | -1.2
COCCn1c(C)cc(C(=O)CSc2nc(C)nc3sc4c(c23)CCC4)c1C | 54.4* | / | 40.0 | / | /
Cc1nc2ccccc2n1CCOc1ccccc1 | 3.0 | 3.3 | 6.1 | -42.3* | 10.3
Cc1ccccc1-c1nc(CSc2nc3c(c(=O)[nH]2)CCC3)c(C)o1 | 30.2* | 0.7 | 189.2 | 18.7 | -2.1
Cn1c(SCC(=O)Nc2nc3ccccc3s2)ncc(C(=O)Nc2ccc(Cl)cc2)c1=O | 1.7 | -1.9 | / | / | -2.1
O=C(c1ccccc1)c1ccc(OCCCCN2CCCCC2)cc1 | -3.6 | -2.6 | -86.9* | 2.9 | 11.4
COc1ccc(S(=O)(=O)NCCc2csc(-c3ccc(F)cc3)n2)cc1 | -15.1 | -2.9 | / | -15.6 | 9.0
OC1CN=C2CCCc3c2n(c2ccc(Cl)cc32)C1 (configuration not stated) | -14.9 | -2.5 | -77.0* | 2.3 | 2.9
COc1ccc(Cn2c(-c3ccc(OC)cc3)nc3ccccc32)cc1 | 0.8 | -2.0 | 0.0 | 21.1 | 3.8
Cc1ccccc1C(=O)NC(=S)Nc1ccc(S(=O)(=O)N2CCOCC2)cc1 | -13.0 | -4.3 | -54.4* | -3.3 | 6.1
O=C(CCC1CCCN(Cc2cccc3c2OCO3)C1)NCc1ccc(F)c(F)c1 (configuration not stated) | -12.0 | -3.6 | -13.4 | -1.4 | 3.1
O=C(O)C1CC=CCC1C(=O)N1CC=C(c2ccccc2)CC1 (configuration not stated) | -12.4 | -2.9 | -62.2* | 1.6 | -1.0
SMILES | DRD3 agonist | D1 potentiator | D3 antag | D1 antag | D1 ag
Cc1cccc(N(CC(=O)N/N=C/c2cc([N+](=O)[O-])ccc2Cl)S(C)(=O)=O)c1C | -4.2 | -1.4 | -27.9 | -45.4* | -0.2
CC1=Nc2ccccc2/C1=C/c1sc(=S)n(-c2cccc(C(=O)O)c2)c1O | -0.8 | 2.5 | ? | -4.8 | 48.9*
CCOc1ccc(NC(=O)Cn2ccn3nc(-c4ccc(OC)c(OC)c4)cc3c2=O)cc1 | -8.2 | -0.3 | / | -5.2 | -0.9
Cc1nn(-c2ccccc2)c2c1cc1c(=O)[nH]c(=O)nc-1n2-c1cccc(C(F)(F)F)c1 | 1.7 | 0.8 | / | 33.9 | 1.5
Cc1ccc(NS(=O)(=O)c2ccc(C(=O)N3CC(C)CC(C)C3)cc2)cc1 (configuration not stated) | -3.2 | 0.8 | -3.1 | -42.0* | 72.5*
O=C(c1cc(S(=O)(=O)N2CCOCC2)ccc1F)N(CCc1ccccc1)Cc1ccccc1 | 96.3* | 4.7 | -92.5* | 17.1 | 2.8
CC(C)c1ccccc1NC(=O)C(Cc1c[nH]c2ccccc12)NC(=O)OC(C)(C)C (configuration not stated) | -6.4 | -3.6 | / | 10.0 | 2.1
Cc1cc(C(=O)CSc2cccc[n+]2[O-])c(C)n1-c1ccc(OC(F)F)cc1 | 6.3 | -7.9 | 11.7 | -40.2* | 8.5
CSc1nn(CC(=O)Nc2cc(C)ccc2C)c(N)c1S(=O)(=O)c1ccccc1 | -5.0 | 1.6 | / | -23.6 | 1.7
COC(=O)CCn1c(C)cc(C(=O)COc2ccccc2C(N)=O)c1C | 9.4 | -8.0 | 15.5 | -55.9* | 19.4
COc1cccc(N2CC(NC(=O)COc3ccccc3F)CC2=O)c1 (configuration not stated) | -9.3 | 0.8 | / | / | 0.3
CCC(=O)N1CCN(c2ccc(Cl)cc2NC(=O)Cc2ccc(Cl)cc2)CC1 | -5.9 | -1.3 | -3.0 | -7.5 | 3.7
COCc1cc(C)nc(SCc2ccc([N+](=O)[O-])cc2)c1C#N | 2.8 | 44.4* | 2.9 | 0.2 | 8.2
CCCCN(C)C(=O)C1CCN(C/C(C)=C/c2ccccc2)CC1 | 1.1 | -4.2 | -64.8* | 12.3 | 0.0
CC(=O)c1ccc(NC(=O)C(C)NCc2ccccc2Cl)cc1 (configuration not stated) | -9.5 | -5.8 | -5.0 | -35.8* | 3.8
CCOC(=O)C1(CCOc2ccccc2)CCN(Cc2ccc(OC)cc2)CC1 | -12.1 | / | -71.9* | / | /
Oc1ccccc1C1CCCCC1c1ccccc1 (configuration not stated) | -2.5 | -4.1 | -11.0 | -39.3* | 5.4
Cc1ccc(N2CCN(C(=O)c3cnn(-c4ccc(F)cc4F)c3C3CCN(C(=O)OC(C)(C)C)CC3)CC2)c(C)c1 | -1.5 | -6.0 | / | 3.2 | 4.3
O=C(c1ccc(NC(=S)NCc2ccc(Cl)cc2)cc1)N1CCCCC1 | 6.4 | 0.0 | 10.5 | -17.8 | 49.5*
COc1ccc(OC)c(CNC(=O)C2CCCCN2S(=O)(=O)c2ccc(F)cc2)c1 (configuration not stated) | -13.2 | 4.4 | / | -17.8 | 3.2
COc1ccc(C(=O)Nc2ccc3nc(SCC(=O)N4CCc5ccccc54)sc3c2)cc1 | 4.8 | 0.3 | / | 12.8 | 3.9
CCOc1cc(-c2nnc(SCC(=O)NCc3ccccc3)nc2-c2ccc(OC)c(OCC)c2)ccc1OC | -15.5 | -2.4 | / | -8.0 | 3.6
CCC(=O)N1CCN(c2ccccc2NC(=O)Cc2ccc(Cl)cc2)CC1 | -4.3 | -1.3 | -73.7* | -0.4 | -0.9
CC(=O)Nc1ccc(N(CC(=O)NC2CCCC2)C(=O)CCC(=O)Nc2cc(C)on2)cc1 | -1.1 | -6.6 | 10.6 | -13.2 | 2.1
Cc1ccc(CCNC(=O)NCc2noc3ccc(C)cc23)cc1 | 5.9 | -6.8 | / | -21.5 | 0.3
COc1ccc(N(CC(=O)Nc2ccc(C)c(C)c2)S(=O)(=O)c2c(C)noc2C)cc1 | -15.5 | -11.7 | 0.1 | -41.6* | 4.4
C/C(=N\NC(=O)c1nnn(-c2nonc2N)c1-c1cccs1)c1ccc(C)cc1 | -0.3 | 4.2 | -6.0 | 22.7 | 87.0*
O=C(C1CCCN(S(=O)(=O)c2ccc(Br)cc2)C1)N1CCOCC1 (configuration not stated) | -9.0 | 6.0 | -18.5 | -52.9* | 5.6
CN1CCN(Cc2c(O)ccc3occ(C(=O)c4ccccc4)c23)CC1 | 0.9 | -10.7 | -0.3 | -77.0* | 14.9
